# Where “and” joins values, the source holds several entries; their conditions need not be identical. Identical values can stand only once. Records with an inconclusive call do not appear. Where a structure was tested more than once in an assay, its records may differ in their call. Calls of active or inactive are those of the source. Calls follow the shape of the dose curve; as a rule, active = well fitted inhibition curve with a large enough effect; inconclusive = small, poorly fitted or top-dose-only effect; inactive = flat fitted curve, though single readings scatter.
# Experiment: Drug repurposing screens with cells derived from glioblastoma tumor samples (AID 1345199); also: nearly all actives have a fitted effect of over 40% in size
# Conditions: GBM patient neurospheres viability, ATP luminescence, 48 h; at 46.1 µM (top of the series); tumour line C
# Summary of the method: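 Four patient lines of CD133+ GBM neurospheres were screened at several concentrations; hits were retested in those lines plus three slower-growing GBM lines, using 48-hour treatment and ATP-based viability.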
# % is scaled to controls: 0 for no effect and ±100 for the full control effect.
row,Compound,"activity, negative = cell killing"
1,C=Cc1ccccc1,3.42% (inactive)
2,CCCOc1ccc2nc(NC(=O)OC)sc2c1,-26.8% (inactive)
3,CC(=O)S[C@@H]1CC2=CC(=O)CC[C@]2(C)[C@H]2CC[C@@]3(C)[C@@H](CC[C@@]34CCC(=O)O4)[C@H]12,-22.4% (inactive)
4,CC[C@H]1OC(=O)[C@H](C)[C@@H](O[C@H]2C[C@@](C)(OC)[C@@H](O)[C@H](C)O2)[C@H](C)[C@@H](O[C@@H]2O[C@H](C)C[C@H](N(C)C)[C@H]2O)[C@](C)(O)C[C@@H](C)[C@@H]2N[C@@H](COCCOC)O[C@@H]([C@H]2C)[C@]1(C)O,-7.79% (inactive)
5,CC(C)(C)NC(=O)[C@H]1CC[C@H]2[C@@H]3CC=C4C=C(C(=O)O)CC[C@]4(C)[C@H]3CC[C@]12C,-11% (inactive)
6,C=C1CC2C3CCC4=CC(=O)C=C[C@]4(C)[C@@]3(F)[C@@H](O)C[C@]2(C)[C@@]1(O)C(=O)COC(C)=O (stereo partly specified),-4.46% (inactive)
7,O.O=C([O-])CC([S-])C(=O)[O-].[Au+].[Na+].[Na+] (stereo unspecified),15.2% (inactive)
8,CCOc1ccc(N=C(C)Nc2ccc(OCC)cc2)cc1,-2.07% (inactive)
9,COC1=C(C(=O)O)N2C(=O)[C@@H](NC(=O)[C@H](N)C3=CCC=CC3)[C@H]2SC1,6.55% (inactive)
10,O=C(Nc1ccc(/C=C/c2ccc(NC(=O)c3cc(S(=O)(=O)O)c4cccnc4c3O)cc2S(=O)(=O)O)c(S(=O)(=O)O)c1)c1cc(S(=O)(=O)O)c2cccnc2c1O,-10.9% (inactive)
11,CC(C(=O)O)c1ccc(C2CCCCC2)c2ccccc12 (stereo unspecified),-7.75% (inactive)
12,NCCC[C@H](N)C(=O)O,-18.4% (inactive)
13,CC(=O)OC[C@H]1O[C@@H](O[C@H]2[C@H](O)[C@@H](OC(=O)c3ccccc3C(=O)O)[C@H](O)O[C@@H]2COC(C)=O)[C@H](O)[C@@H](OC(=O)c2ccccc2C(=O)O)[C@@H]1O,6.79% (inactive)
14,C[C@]12CC[C@@H]3c4ccc(OS(=O)(=O)O)cc4CC[C@H]3[C@@H]1CCC2=O,-5.66% (inactive)
15,CCCCCCCCCCCCCCCC(=O)OC[C@@H](COP(=O)([O-])OCC[N+](C)(C)C)OC(=O)CCCCCCCCCCCCCCC,0.955% (inactive)
16,N[C@@H](C(=O)N[C@H]1C(=O)N2C(C(=O)O)=C(Cl)CC[C@H]12)c1ccccc1,-12.4% (inactive)
17,CCC(C)(C)OC(=O)N[C@@H](Cc1c[nH]c2ccccc12)C(=O)N[C@@H](CCSC)C(=O)N[C@@H](CC(=O)O)C(=O)N[C@@H](Cc1ccccc1)C(N)=O,-14.8% (inactive)
18,CO[C@H]1[C@@H](O)[C@H](N)[C@@H](O[C@H]2O[C@H]([C@H](C)N)CC[C@H]2N)[C@H](O)[C@@H]1N(C)C(=O)CN,-7.2% (inactive)

row,Compound,"activity, negative = cell killing"
1,CCCCCCCCCC(=O)O,-4.57% (inactive)
2,COc1cc(C[C@@H]2NCCc3cc(O)c(O)cc32)cc(OC)c1OC,-8.42% (inactive)
3,NNc1nnc(Cc2ccncc2)c2ccccc12,-26.3% (inactive)
4,NCCCC(=O)O,-16.7% (inactive)
5,CC(=O)O[C@H]1C[C@@H]2CC[C@@H]3[C@H](CC[C@@]4(C)[C@H]3C[C@H](N3CC[N+](C)(C)CC3)[C@@H]4OC(C)=O)[C@@]2(C)C[C@@H]1N1CC[N+](C)(C)CC1,2.56% (inactive)
6,O=C(O)CC(O)(CC(=O)O)C(=O)O,8.12% (inactive)
7,O=C(O)c1ccccc1[O-].O=C(O)c1ccccc1[O-].[Zn+2],-14.8% (inactive)
8,O=C[C@H](O)[C@@H](O)[C@H](O)[C@H](O)CO,7.35% (inactive)
9,COc1cc2[nH]c(C)c(CCN3CCN(c4ccccc4)CC3)c2cc1OC,-15.6% (inactive)
10,COc1ccc(CNCC(O)COc2ccc3[nH]c(=O)ccc3c2)cc1OC (stereo unspecified),15.6% (inactive)
11,CCCCCCCCCCCCCCCCCC(=O)OCCO,-6.14% (inactive)
12,CN(C)Cc1ccccc1,-2.01% (inactive)
13,CCC(=O)OCC(=O)[C@@]1(OC(=O)CC)[C@@H](C)C[C@H]2[C@@H]3CCC4=CC(=O)C=C[C@]4(C)[C@@]3(Cl)[C@@H](O)C[C@@]21C,-19% (inactive)
14,CCOC(=O)[C@H](CCc1ccccc1)N[C@H]1CCCN2CCC[C@@H](C(=O)O)N2C1=O,4.99% (inactive)
15,CN(C(=O)CO)c1c(I)c(C(=O)NCC(O)CO)c(I)c(C(=O)NCC(O)CO)c1I (stereo unspecified),-4.09% (inactive)
16,CN=C(NC)NCc1ccccc1,-3.39% (inactive)
17,CO[C@@H]1[C@@H](O[C@@H]2O[C@H](C)[C@@H](O[C@H]3C[C@@](C)(O)[C@@H](OC(=O)CC(C)C)[C@H](C)O3)[C@H](N(C)C)[C@H]2O)[C@@H](CC=O)C[C@@H](C)[C@@H](O)/C=C/C=C/C[C@@H](C)OC(=O)C[C@H]1O,-11.8% (inactive) and -30.6% (inactive)
18,CC(CN(C)C)CN1c2ccccc2S(=O)(=O)c2ccccc21 (stereo unspecified),14.3% (inactive)
